From PubChem BioAssay (NCATS)
Inconclusive results are not listed. Calls of active or inactive are those of the source. The call rests on the fitted dose curve; in most records, active means well fitted inhibition curve with a large enough effect; inconclusive means small, poorly fitted or top-dose-only effect; inactive means flat fitted curve, though single readings scatter.

What was measured:
Test in all cases: Cytotoxic Profiling of Annotated Libraries Using Quantitative High-Throughput Screening (AID 1296008); further: nearly all actives have a fitted effect of over 60% in size
Settings in all cases: Five cell lines viability, CellTiter-Glo ATP luminescence, 48-72 h; max response: hits give low values
HaCat = system: HaCat
Outline: (§1)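 Cytotoxicity was measured as CellTiter-Glo ATP luminescence, read after 10 min at room temperature. Compound treatment of the cells lasted 48 or 72 hr at 37 degrees Celsius in a qHTS format.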

KB-3-1 = system: KB-3-1
Outline: as §1

NIH3T3 = system: NIH3T3
Outline: as §1

Measured: max response
On the % scale 0 is the no-effect control and ±100 the full control effect.

C=C1CCC2C(C)(C(=O)O)CCCC2(C)C1CC/C(=C\CO)CO (stereo unspecified)
inactive: HaCat -8.15% | KB-3-1 8.33% | NIH3T3 3.98%

O=[N+]([O-])c1cn2c(n1)OCC(OCc1ccc(OC(F)(F)F)cc1)C2 (stereo unspecified)
inactive: HaCat -6.12% | KB-3-1 -10.4% | NIH3T3 0.653%

COc1c(C)c(OCC(O)C(C)(C)O)cc2c1COC2=O (stereo unspecified)
inactive: HaCat -8.24% | KB-3-1 | NIH3T3 -1.75%

CC(C)(O)CC(CO)NC(=O)CC(O)CC(=O)Cc1ccccc1 (stereo unspecified)
inactive: HaCat 3.84% | KB-3-1 2.2% | NIH3T3 2.22%

C[C@@H]1O[C@@H](O[C@@H]2CO[C@@H](O[C@H]3CC[C@@]4(C)C(CC[C@]5(C)C4CC=C4[C@@H]6CC(C)(C)CC[C@]6(C(=O)O[C@@H]6O[C@H](CO)[C@@H](O)[C@H](O)[C@H]6O)CC[C@]45C)[C@]3(C)CO)[C@H](O)[C@H]2O[C@@H]2O[C@H](CO)[C@@H](O)[C@H](O)[C@H]2O)[C@H](O)[C@H](O)[C@H]1O (stereo partly specified)
inactive: HaCat -0.513% | KB-3-1 | NIH3T3 2.94%

C/C=C(\C)C(=O)O[C@H]1[C@@H](O[C@]2(COC(=O)CC(C)C)O[C@H](COC(=O)C(C)CC)[C@@H](OC(C)=O)[C@@H]2O)O[C@H](COC(C)=O)[C@@H](O)[C@@H]1O (stereo partly specified)
inactive: HaCat 1.55% | KB-3-1 6.8% | NIH3T3 -0.857%

Cn1nc(C(C)(C)C)cc1C(=O)NC(Cc1cccc(Cl)c1)C(=O)NCC#N (stereo unspecified)
inactive: HaCat -59.1% | KB-3-1 1.87% | NIH3T3 0.163%
